The full data set covers some 8,800 targets. This sample favours those with a hit. About 0.5% of all pairs of compound and target were hits.
Legend:
Assay in all cases: log2 fold change, soluble protein after heating vs DMSO (PISA); higher = thermal stabilisation; K562 lysate, 10 uM; active = over 0.2 and 3.5 SD of the protein, either way, in both replicates (recomputed)
[1] = compound: Cc1cn(-c2cc(NC(=O)c3ccc(C)c(Nc4nccc(-c5cccnc5)n4)c3)cc(C(F)(F)F)c2)cn1 [nilotinib]
Method in brief: (§1)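 Following dounce homogenisation of K562 pellets in PBS pH 7.4 with 1 mM MgCl2, crude extract at 1 mg/mL protein was incubated for 30 min with 10 μM compound. Aliquots were then heated for 3 min over 48°C-58°C and pooled, NP-40 was added to 0.5% at 4°C, and soluble protein was recovered as the supernatant at 21,000xg for 90 min. Channel-sum-equalised TMTpro 16plex LC-MS/MS quantified this protein. Each value, from duplicates, is a log-two fold change in thermal stability relative to solvent controls.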

[2] = compound: Cc1nc(Nc2n[nH]c3c2CN(C(=O)N[C@H](CN(C)C)c2ccccc2)C3(C)C)c2sccc2n1
Method in brief: as §1

[3] = compound: Cc1nc(Nc2ncc(C(=O)Nc3c(C)cccc3Cl)s2)cc(N2CCN(CCO)CC2)n1 [dasatinib]
Method in brief: as §1

[4] = compound: Cc1ncc(-c2ccnc(Nc3ccc(S(C)(=O)=O)cc3)n2)n1C(C)C
Method in brief: as §1

[5] = compound: Cn1cc(-c2ccc3c(c2)CCN3C(=O)Cc2cccc(C(F)(F)F)c2)c2c(N)ncnc21
Method in brief: as §1

[6] = compound: Cn1cc(CNCC2CCN(c3ncc(C(=O)NO)cn3)CC2)c2ccccc21 [quisinostat]
Method in brief: as §1

[7] = compound: Cn1cncc1[C@@](N)(c1ccc(Cl)cc1)c1ccc2c(c1)c(-c1cccc(Cl)c1)cc(=O)n2C [tipifarnib]
Method in brief: as §1

[8] = compound: NC(=O)Nc1cc(-c2cccc(F)c2)sc1C(=O)N[C@H]1CCCNC1
Method in brief: as §1

[9] = compound: NC(=O)c1cnc(N[C@@H]2CCCC[C@@H]2N)nc1Nc1cccc(-n2nccn2)c1
Method in brief: as §1

[10] = compound: NC1(c2ccc(-c3nc4ccn5c(=O)[nH]nc5c4cc3-c3ccccc3)cc2)CCC1
Method in brief: as §1

[11] = compound: NCC(=O)Nc1ccc(-n2nc(C(F)(F)F)cc2-c2ccc3c(ccc4ccccc43)c2)cc1
Method in brief: as §1

[12] = compound: O=C(CCCCCCC(=O)Nc1ccccc1)NO [vorinostat]
Method in brief: as §1

[13] = compound: O=C(O)c1ccc2c(c1)nc(Nc1cccc(Cl)c1)c1ccncc12 [silmitasertib]
Method in brief: as §1

[14] = compound: O=C1NC(=O)C(c2cnc3ccccn23)=C1c1cn2c3c(cc(F)cc13)CN(C(=O)N1CCCCC1)CC2
Method in brief: as §1

[15] = compound: c1cn2cc(-c3ccc4cn[nH]c4c3)nc(Nc3ccc(N4CCOCC4)cc3)c2n1 [entospletinib]
Method in brief: as §1

Measured: log2 fold change

BTAF1 (UniProt O14981)
inactive: [1] -0.005 | [2] 0.018 | [3] -0.028 | [4] 0.007 | [5] 0.008 | [6] -0.015 | [7] -0.011 | [8] 0.033 | [9] 0.016 | [10] 0.004 | [11] 0.01 | [13] 0.003 | [14] -0.008 | [15] -0.031
active: [12] -0.45

ATAD3B (UniProt Q5T9A4)
inactive: [1] -0.017 | [2] 0.019 | [3] 0.01 | [4] -0.026 | [5] 0.046 | [6] 0.018 | [7] -0.004 | [8] 0.051 | [9] -0.006 | [10] 0.006 | [11] -0.128 | [12] 0.132 | [13] 0.015 | [14] -0.057 | [15] 0.012

CANX isoform 2 (UniProt P27824)
inactive: [1] -0.006 | [2] 0.008 | [3] 0.012 | [4] -0.02 | [5] -0.02 | [6] -0.029 | [7] -0.064 | [8] -0.011 | [9] -0.004 | [10] -0.011 | [11] 0.018 | [12] 0.131 | [13] -0.004 | [14] -0.015 | [15] -0.004

CD80 (UniProt P33681)
Sequence of UniProt P33681 (P33681 whole entry, looked up): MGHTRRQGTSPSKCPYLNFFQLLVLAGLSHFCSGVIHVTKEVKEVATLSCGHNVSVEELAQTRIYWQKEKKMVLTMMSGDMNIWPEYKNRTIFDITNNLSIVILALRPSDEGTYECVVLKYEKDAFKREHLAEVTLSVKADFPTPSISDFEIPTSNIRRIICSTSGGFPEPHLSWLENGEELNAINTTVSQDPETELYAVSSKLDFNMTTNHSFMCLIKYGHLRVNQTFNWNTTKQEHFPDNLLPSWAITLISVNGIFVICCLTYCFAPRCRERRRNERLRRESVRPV
inactive: [1] 0.259 | [2] -0.065 | [3] -0.015 | [4] -0.333 | [5] 0.039 | [6] 0.025 | [7] 0.023 | [8] -0.002 | [9] 0.086 | [10] -0.03 | [11] 0.018 | [12] -0.028 | [13] -0.067 | [14] -0.066 | [15] -0.162

BRD3 (UniProt Q15059)
inactive: [1] -0.069 | [2] 0.074 | [3] -0.011 | [4] 0.025 | [5] -0.018 | [6] 0.013 | [7] 0.013 | [8] 0.066 | [9] -0.024 | [10] -0.185 | [11] 0.052 | [12] -0.117 | [13] -0.146 | [14] 0.021 | [15] -0.018

C18orf25 (UniProt Q96B23)
Sequence of UniProt Q96B23 (Q96B23 whole entry, looked up): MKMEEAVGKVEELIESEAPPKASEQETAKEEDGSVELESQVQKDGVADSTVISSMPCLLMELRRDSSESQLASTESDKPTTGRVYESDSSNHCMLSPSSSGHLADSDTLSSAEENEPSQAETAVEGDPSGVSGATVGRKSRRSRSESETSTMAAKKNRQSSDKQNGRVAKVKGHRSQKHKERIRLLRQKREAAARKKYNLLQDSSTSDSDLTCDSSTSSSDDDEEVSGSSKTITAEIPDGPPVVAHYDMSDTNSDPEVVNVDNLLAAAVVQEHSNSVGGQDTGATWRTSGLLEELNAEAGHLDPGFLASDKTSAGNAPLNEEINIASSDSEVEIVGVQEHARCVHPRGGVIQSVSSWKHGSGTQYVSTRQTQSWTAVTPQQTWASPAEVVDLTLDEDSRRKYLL
inactive: [1] 0.139 | [2] -0.014 | [3] -0.022 | [4] -0.018 | [5] 0.082 | [6] -0.007 | [7] 0.003 | [8] 0 | [9] 0.011 | [10] -0.008 | [11] 0.03 | [12] 0.089 | [13] -0.147 | [14] -0.034 | [15] 0.036

ATXN2 (UniProt Q99700)
Sequence of UniProt Q99700 (Q99700 whole entry, looked up): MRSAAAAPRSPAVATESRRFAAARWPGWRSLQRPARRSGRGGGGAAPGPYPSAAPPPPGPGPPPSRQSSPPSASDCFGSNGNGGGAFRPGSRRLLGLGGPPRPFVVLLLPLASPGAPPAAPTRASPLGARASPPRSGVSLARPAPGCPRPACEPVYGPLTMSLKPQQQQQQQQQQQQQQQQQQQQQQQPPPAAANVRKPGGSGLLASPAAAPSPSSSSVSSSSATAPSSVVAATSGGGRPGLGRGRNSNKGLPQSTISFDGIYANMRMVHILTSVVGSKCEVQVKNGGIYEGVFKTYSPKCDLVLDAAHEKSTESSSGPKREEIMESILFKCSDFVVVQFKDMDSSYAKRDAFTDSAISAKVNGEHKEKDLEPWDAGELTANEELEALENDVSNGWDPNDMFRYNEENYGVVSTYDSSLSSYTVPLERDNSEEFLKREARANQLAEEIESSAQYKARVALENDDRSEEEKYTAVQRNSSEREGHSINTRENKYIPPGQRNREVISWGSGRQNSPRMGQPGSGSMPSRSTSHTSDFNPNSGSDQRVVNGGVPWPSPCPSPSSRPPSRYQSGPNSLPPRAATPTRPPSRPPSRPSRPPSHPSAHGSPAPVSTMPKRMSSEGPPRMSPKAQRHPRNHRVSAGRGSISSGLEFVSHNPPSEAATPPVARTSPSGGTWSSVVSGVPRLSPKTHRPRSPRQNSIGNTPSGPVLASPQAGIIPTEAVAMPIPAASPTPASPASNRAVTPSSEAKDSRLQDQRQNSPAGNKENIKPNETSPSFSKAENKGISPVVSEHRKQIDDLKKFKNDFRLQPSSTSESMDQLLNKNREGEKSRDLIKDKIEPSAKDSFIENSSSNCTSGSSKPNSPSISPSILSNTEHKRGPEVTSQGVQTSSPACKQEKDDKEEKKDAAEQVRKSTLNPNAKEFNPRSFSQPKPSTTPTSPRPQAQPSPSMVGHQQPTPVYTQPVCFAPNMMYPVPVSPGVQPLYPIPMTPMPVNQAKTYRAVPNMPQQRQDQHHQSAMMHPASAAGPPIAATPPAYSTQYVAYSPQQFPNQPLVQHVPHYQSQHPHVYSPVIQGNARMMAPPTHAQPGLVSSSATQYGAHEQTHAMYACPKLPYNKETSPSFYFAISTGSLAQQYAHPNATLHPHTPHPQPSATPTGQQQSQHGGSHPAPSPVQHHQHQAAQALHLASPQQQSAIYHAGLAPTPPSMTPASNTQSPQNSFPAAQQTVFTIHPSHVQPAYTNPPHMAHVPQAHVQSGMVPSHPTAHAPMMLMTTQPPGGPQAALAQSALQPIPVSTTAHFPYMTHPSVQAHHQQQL
inactive: [1] -0.04 | [2] 0.023 | [3] 0.023 | [4] -0.003 | [5] 0.047 | [6] -0.065 | [7] 0.014 | [8] 0.045 | [9] 0.011 | [10] -0.028 | [11] 0.024 | [13] -0.01 | [14] -0.005 | [15] -0.008
active: [12] -0.282

CASP9 (UniProt P55211)
inactive: [1] -0.004 | [2] 0.006 | [3] -0.055 | [4] -0.012 | [5] -0.013 | [6] -0.056 | [7] 0.005 | [8] 0.056 | [9] -0.011 | [10] 0.007 | [11] 0.011 | [13] -0.004 | [14] 0.019 | [15] -0.002
active: [12] -0.342

CCNB2 (UniProt O95067)
inactive: [1] -0.053 | [2] 0.081 | [3] -0.016 | [5] -0.046 | [6] -0.081 | [7] -0.029 | [8] 0.012 | [9] -0.038 | [10] 0 | [11] 0.01 | [12] -0.115 | [13] -0.079 | [14] -0.08 | [15] 0.044
active: [4] 0.21

BUD23 isoform 3 (UniProt O43709)
inactive: [1] -0.003 | [2] -0.008 | [3] 0.035 | [4] -0.084 | [5] 0.035 | [6] 0.009 | [7] 0.015 | [8] 0.035 | [9] -0.076 | [10] -0.017 | [11] 0.007 | [12] 0.014 | [13] -0.07 | [14] -0.021 | [15] 0.055

CAPN15 (UniProt O75808)
Sequence of UniProt O75808 (O75808 whole entry, looked up): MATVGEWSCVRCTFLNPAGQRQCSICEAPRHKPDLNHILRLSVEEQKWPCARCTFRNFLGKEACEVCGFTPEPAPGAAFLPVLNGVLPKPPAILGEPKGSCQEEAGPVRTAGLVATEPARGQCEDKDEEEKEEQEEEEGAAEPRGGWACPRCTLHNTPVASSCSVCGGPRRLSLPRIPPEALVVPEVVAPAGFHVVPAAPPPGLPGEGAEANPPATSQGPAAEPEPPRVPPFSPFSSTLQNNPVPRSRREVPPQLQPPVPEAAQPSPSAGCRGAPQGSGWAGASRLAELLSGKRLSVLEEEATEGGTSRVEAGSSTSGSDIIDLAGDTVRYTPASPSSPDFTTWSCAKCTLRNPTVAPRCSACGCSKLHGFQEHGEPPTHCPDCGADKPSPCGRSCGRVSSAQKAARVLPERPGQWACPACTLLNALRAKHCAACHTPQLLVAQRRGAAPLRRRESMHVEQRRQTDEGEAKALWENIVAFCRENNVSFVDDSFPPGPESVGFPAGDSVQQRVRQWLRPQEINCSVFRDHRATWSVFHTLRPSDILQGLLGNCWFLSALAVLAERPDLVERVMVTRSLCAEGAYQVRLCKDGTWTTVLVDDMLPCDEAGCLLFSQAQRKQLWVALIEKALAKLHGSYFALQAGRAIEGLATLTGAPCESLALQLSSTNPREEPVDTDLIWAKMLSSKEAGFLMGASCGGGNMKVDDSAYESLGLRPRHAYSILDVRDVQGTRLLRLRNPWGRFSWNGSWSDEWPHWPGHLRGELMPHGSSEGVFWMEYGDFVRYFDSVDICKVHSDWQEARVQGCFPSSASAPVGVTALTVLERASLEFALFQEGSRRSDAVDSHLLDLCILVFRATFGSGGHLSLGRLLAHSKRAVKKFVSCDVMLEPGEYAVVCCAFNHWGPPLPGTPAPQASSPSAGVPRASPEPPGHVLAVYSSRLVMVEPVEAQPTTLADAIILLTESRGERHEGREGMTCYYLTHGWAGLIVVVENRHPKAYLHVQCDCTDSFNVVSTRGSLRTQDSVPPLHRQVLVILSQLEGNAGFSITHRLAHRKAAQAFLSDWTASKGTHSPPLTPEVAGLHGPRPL
active: [12] -0.504
inactive: [1] 0.018 | [2] -0.045 | [3] -0.124 | [4] 0.014 | [5] 0.007 | [6] 0 | [7] 0.04 | [8] 0.025 | [9] -0.08 | [10] 0.054 | [11] 0.028 | [13] -0.016 | [14] -0.081 | [15] -0.043

CDK16 isoform 2 (UniProt Q00536)
Sequence of UniProt Q00536 (Q00536 whole entry, looked up): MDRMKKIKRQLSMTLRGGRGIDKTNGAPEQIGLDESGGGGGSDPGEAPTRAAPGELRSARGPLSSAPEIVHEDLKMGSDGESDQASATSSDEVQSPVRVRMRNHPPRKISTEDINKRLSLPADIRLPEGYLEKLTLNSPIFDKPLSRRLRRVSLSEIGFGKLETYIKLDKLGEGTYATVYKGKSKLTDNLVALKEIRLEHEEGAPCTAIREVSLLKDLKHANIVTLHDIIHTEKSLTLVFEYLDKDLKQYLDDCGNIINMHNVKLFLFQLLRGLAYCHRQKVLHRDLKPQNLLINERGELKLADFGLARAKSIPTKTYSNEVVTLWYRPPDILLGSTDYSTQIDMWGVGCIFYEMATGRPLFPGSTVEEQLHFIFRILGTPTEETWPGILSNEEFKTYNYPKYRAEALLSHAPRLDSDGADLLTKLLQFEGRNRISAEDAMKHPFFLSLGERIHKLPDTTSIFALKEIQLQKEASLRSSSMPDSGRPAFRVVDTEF
inactive: [1] 0.043 | [2] 0.412 | [3] 0.033 | [5] -0.033 | [6] -0.044 | [7] -0.01 | [8] -0.016 | [9] 0.081 | [10] -0.124 | [11] 0.006 | [12] 0.055 | [15] -0.05
active: [4] 0.433 | [13] 0.446 | [14] 0.603

BORCS5 (UniProt Q969J3)
inactive: [1] 0.064 | [2] -0.021 | [3] -0.025 | [4] 0.082 | [5] -0.003 | [6] -0.017 | [7] -0.061 | [8] -0.017 | [9] -0.029 | [10] -0.009 | [11] -0.061 | [12] 0.136 | [13] 0.008 | [14] 0.026 | [15] -0.115

CBFA2T3 (UniProt O75081)
active: [12] -0.4
inactive: [1] -0.018 | [2] 0.02 | [3] -0.026 | [4] -0.019 | [5] -0.008 | [6] -0.07 | [7] -0.047 | [8] 0.043 | [9] 0 | [10] 0.001 | [11] -0.004 | [13] 0.009 | [14] -0.019 | [15] -0.012

CDKN2AIP (UniProt Q9NXV6)
Sequence of UniProt Q9NXV6 (Q9NXV6 whole entry, looked up): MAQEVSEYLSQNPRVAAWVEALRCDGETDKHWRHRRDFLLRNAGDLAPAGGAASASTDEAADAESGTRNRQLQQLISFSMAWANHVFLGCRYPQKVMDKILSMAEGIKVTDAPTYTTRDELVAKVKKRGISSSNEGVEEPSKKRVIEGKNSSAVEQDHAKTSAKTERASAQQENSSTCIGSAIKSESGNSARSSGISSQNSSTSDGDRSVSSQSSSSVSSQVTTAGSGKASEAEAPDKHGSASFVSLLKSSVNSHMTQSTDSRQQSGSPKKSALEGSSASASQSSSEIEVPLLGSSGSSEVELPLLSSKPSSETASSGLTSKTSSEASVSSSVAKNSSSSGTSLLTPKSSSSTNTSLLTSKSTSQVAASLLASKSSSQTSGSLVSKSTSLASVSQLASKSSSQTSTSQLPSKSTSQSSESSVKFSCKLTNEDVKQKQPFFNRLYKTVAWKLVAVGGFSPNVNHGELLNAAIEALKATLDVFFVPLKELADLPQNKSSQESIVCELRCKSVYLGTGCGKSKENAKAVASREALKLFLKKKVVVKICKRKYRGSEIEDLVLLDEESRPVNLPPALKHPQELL
inactive: [1] 0.002 | [2] -0.023 | [3] -0.004 | [4] -0.008 | [5] -0.014 | [6] -0.031 | [7] 0.005 | [8] 0.008 | [9] -0.01 | [10] 0.001 | [11] -0.005 | [12] 0.072 | [13] -0.037 | [14] -0.022 | [15] 0.013

ATG13 isoform 2 (UniProt O75143)
Sequence of UniProt O75143 (O75143 whole entry, looked up): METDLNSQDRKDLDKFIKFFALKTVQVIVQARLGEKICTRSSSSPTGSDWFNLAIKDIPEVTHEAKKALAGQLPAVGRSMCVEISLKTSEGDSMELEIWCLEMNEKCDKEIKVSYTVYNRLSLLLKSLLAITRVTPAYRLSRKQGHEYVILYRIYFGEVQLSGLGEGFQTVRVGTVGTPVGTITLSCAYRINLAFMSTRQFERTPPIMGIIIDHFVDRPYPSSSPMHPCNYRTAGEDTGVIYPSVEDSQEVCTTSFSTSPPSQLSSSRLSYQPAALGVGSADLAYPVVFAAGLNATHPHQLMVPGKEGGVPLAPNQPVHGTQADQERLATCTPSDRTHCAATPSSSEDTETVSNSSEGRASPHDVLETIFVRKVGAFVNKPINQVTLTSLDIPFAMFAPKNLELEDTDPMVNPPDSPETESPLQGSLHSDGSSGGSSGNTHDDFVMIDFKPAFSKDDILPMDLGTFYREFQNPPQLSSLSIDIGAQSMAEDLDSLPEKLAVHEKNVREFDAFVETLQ
inactive: [1] -0.034 | [2] 0.036 | [3] 0.002 | [4] 0.028 | [5] -0.069 | [6] -0.052 | [7] -0.018 | [8] 0.059 | [9] 0 | [10] -0.014 | [11] 0.01 | [12] 0.051 | [13] -0.01 | [14] 0.024 | [15] -0.008

C15orf41 (UniProt Q9Y2V0)
Sequence of UniProt Q9Y2V0 (Q9Y2V0 whole entry, looked up): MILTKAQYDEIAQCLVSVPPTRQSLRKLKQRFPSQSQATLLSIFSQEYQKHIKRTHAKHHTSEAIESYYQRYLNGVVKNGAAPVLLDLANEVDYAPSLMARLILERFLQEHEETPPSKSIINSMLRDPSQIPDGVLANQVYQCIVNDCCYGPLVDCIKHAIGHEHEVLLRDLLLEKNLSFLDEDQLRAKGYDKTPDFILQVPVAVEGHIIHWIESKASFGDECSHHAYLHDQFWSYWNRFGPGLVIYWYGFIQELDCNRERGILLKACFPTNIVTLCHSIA
active: [12] -0.362
inactive: [1] -0.041 | [2] 0 | [3] 0.09 | [4] 0.038 | [5] -0.036 | [6] -0.023 | [7] -0.014 | [8] 0.076 | [9] 0.024 | [10] 0 | [11] -0.124 | [13] -0.011 | [14] -0.012 | [15] 0.04

ATP6V1B1 (UniProt P15313)
inactive: [1] -0.024 | [2] 0.029 | [3] 0.034 | [4] -0.045 | [5] -0.021 | [6] -0.029 | [7] -0.036 | [8] 0.01 | [9] 0.019 | [10] 0.008 | [11] -0.005 | [12] 0.083 | [13] -0.013 | [14] -0.006 | [15] 0.014

Reference: the supplement of paper PMC10849652
